# Test results as given in PubChem BioAssay (NCATS).
# Several values for one entry are separate records, joined by “and”; a condition that tells them apart may be missing. Identical values can stand only once. Results filed as inconclusive are left out. Activity calls are given as the source filed them. Unless noted, calls come from the whole dose curve; as a rule, active = well fitted curve in the direction sought with a large enough effect in the repeat runs; inconclusive = weak or mixed curves; inactive = no such curve, though single readings can be large; an effect the other way counts as inactive or inconclusive.
# Legend:
# [1] = target: Cytochrome P450 2C9 (Homo sapiens) (UniProt P11712); assay: Cytochrome P450 family 2 subfamily C member 9 (CYP2C9) small molecule antagonists: luciferase biochemical (cell-free) qHTS assay (AID 1645842); note: nearly all actives have a fitted effect of over 55% in size; note: potency is the fitted concentration of half-maximal effect
# Sequence of Cytochrome P450 2C9 (Homo sapiens) (P11712 whole entry, looked up): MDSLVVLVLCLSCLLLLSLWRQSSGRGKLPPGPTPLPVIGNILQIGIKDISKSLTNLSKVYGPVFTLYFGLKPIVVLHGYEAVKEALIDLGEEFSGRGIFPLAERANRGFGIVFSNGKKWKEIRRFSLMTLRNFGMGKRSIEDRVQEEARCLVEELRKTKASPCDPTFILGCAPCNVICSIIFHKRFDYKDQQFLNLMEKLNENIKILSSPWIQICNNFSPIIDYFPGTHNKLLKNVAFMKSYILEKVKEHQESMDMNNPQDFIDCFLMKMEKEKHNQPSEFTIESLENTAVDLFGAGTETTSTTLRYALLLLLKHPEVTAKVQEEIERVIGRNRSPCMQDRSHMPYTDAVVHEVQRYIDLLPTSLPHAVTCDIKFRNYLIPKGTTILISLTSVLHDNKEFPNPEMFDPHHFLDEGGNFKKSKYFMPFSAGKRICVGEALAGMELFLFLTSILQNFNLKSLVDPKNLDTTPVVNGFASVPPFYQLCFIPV
# Summary of the method: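 P450-Glo CYP2C9 system: proluciferin substrate with enzyme in mix containing 0.4% BSA, 10 min at room temperature, then NADPH regeneration solution added and incubated 1 h at 37C. Detection reagent stopped reaction; luminescence read after 20 min as RLU.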
# [2] = target: Cytochrome P450 3A4 (Homo sapiens) (UniProt P08684); assay: Cytochrome P450 family 3 subfamily A member 4 (CYP3A4) small molecule antagonists: luciferase qHTS assay (AID 1645841); note: nearly all actives have a fitted effect of over 45% in size; note: potency is the fitted concentration of half-maximal effect
# Sequence of Cytochrome P450 3A4 (Homo sapiens) (P08684 whole entry, looked up): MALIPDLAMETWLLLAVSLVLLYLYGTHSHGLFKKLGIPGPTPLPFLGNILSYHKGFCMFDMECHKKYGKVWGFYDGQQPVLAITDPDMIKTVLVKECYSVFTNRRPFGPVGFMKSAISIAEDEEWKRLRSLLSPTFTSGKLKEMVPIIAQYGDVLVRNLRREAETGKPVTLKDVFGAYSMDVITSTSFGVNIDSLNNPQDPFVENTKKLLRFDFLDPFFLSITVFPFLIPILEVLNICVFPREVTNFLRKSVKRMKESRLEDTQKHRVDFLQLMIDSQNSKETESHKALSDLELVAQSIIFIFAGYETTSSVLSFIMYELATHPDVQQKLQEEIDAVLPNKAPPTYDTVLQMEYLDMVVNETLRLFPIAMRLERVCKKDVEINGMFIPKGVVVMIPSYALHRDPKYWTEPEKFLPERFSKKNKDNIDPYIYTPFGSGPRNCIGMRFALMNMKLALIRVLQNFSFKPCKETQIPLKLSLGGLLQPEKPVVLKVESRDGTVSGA
# Summary of the method: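 Luminescent CYP3A4 activity readout: compounds plus enzyme-substrate mix 10 min at room temperature, reaction started with NADPH regenerating system for 1 h, stopped with detection reagent, read after 20 min. Ketoconazole served as control.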
# [3] = Primary qHTS for inhibitors of nuclear receptor binding SET domain protein 2 (NSD2) in an RCH-ACV wild type WT cells (2C) (AID 1645877; active = well fitted curve in the direction sought with a large enough effect; an effect the other way counts as inactive or inconclusive; note: potency is the fitted concentration of half-maximal effect; nearly all actives have a fitted effect of over 70% in size)
# [4] = Primary qHTS for inhibitors of nuclear receptor binding SET domain protein 2 (NSD2) in an isogenic RCH-ACV NSD2 p.E1099K mutant (9B) (AID 1645876; active = well fitted curve in the direction sought with a large enough effect; an effect the other way counts as inactive or inconclusive; note: nearly all actives have a fitted effect of over 70% in size; note: potency is the fitted concentration of half-maximal effect)
# [5] = target: N-terminal Xaa-Pro-Lys N-methyltransferase 1 (Homo sapiens) (UniProt Q9BV86); assay: Confirmatory qHTS for Inhibitors of N-terminal methyltransferase 1 (NTMT1): MTaseGlo Assay (AID 1645874; active = well fitted curve in the direction sought with a large enough effect; an effect the other way counts as inactive or inconclusive; note: nearly all actives have a fitted effect of over 65% in size; note: potency is the fitted concentration of half-maximal effect)
# Sequence of N-terminal Xaa-Pro-Lys N-methyltransferase 1 (Homo sapiens) (Q9BV86 whole entry, looked up): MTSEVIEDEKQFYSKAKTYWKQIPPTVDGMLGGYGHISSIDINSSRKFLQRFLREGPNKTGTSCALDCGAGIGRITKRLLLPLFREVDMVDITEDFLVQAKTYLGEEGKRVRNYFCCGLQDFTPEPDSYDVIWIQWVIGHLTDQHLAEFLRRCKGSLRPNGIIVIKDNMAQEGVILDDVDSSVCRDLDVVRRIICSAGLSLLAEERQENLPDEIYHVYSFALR
# Summary of the method: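 SPKRIA peptide at 1 uM was methylated by 125 nM NTMT1 using 100 uM SAM over 30 min at room temperature, following a 15 min compound preincubation. Product SAH was detected luminescently.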
# Papain (Carica papaya) = Papain (Carica papaya) (UniProt P00784); assay: Primary qHTS assay for inhibitors of the protease papain (AID 1645873; active = well fitted curve in the direction sought with a large enough effect; an effect the other way counts as inactive or inconclusive;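 note: papain turnover of Z-FR-AMC read as the AMC fluorescence gain over 10 min; series mostly up to about 50 µM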)
# Sequence of Papain (Carica papaya) (P00784 whole entry, looked up): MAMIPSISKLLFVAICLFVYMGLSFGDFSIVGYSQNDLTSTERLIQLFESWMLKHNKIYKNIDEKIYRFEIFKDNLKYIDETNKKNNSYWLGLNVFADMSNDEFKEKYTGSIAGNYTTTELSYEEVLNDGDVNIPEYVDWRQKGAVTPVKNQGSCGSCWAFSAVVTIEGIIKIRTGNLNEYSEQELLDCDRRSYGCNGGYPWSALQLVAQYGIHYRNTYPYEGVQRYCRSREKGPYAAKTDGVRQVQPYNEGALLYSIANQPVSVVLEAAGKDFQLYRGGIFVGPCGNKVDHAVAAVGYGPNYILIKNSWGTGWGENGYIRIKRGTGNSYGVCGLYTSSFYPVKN
compound,measurement,setting,value
O=C(Nc1ccc(N2C(=O)[C@@H]3[C@H](C2=O)[C@@H]2C=C[C@H]3C2)c(Cl)c1)c1ccccn1,Potency,[1],12 µM (active)
Nc1nc(O)c(C2=C3C(=Nc4ccccc43)C(=O)NCC2)[nH]1,Potency,[2],inactive
same,Potency,[3],16.3 µM (active)
C=CC(=O)N1CCC(Oc2cc3c(Nc4ccc(Cl)c(Cl)c4F)ncnc3cc2OC)CC1,Potency,[2],0.239 µM (active)
same,Potency,[1],9.52 µM (active)
same,Potency,[4],4.68 µM (active)
same,Potency,[3],4.68 µM (active)
COc1ccc2nccc(C(=O)CC[C@@H]3CCN(CC#Cc4cc(F)cc(F)c4F)C[C@@H]3C(=O)O)c2c1,Potency,[1],7.56 µM (active)
CCN1CCC[C@@H]1CNC(=O)c1ccc2c(c1)NC(=O)c1cccc(C)c1S2,Potency,[2],inactive
same,Potency,[1],inactive
Fc1ccc(N2CCN(CCC3OCCc4ccccc43)CC2)cc1 (configuration not stated),Potency,[1],inactive
NS(=O)(=O)c1ccc(N2N=C(c3ccccc3)CC2c2ccccc2)cc1 (configuration not stated),Potency,[1],10.7 µM (active)
O=C(O)c1cc(N(Cc2ccc(C3CCCCC3)cc2)C(=O)c2ccc(Oc3ccccc3)cc2)ccc1O,Potency,[1],23.9 µM (active)
same,Potency,[5],30.8 µM (active)
COc1ccc2cc3c(NC(=O)c4ccco4)nn(C)c3nc2c1,Potency,[1],15.1 µM (active)
same,Potency,[5],inactive
COc1cc(-c2nc(N[C@H](CO)Cc3ccccc3)ccc2C(=O)NCCOc2ccccc2)cc(OC)c1OC,Potency,[1],1.51 µM (active)
O=C(NCCN1CCN(c2cccc3ccc(O)cc23)CC1)c1ccc(F)cc1,Potency,[1],0.601 µM (active)
CCCCc1ccc(NS(=O)(=O)c2ccc(F)cc2)cc1,Potency,[1],1.69 µM (active)
O=C(N[C@H]1CCN(C(=O)c2cc(C(F)(F)F)cc(C(F)(F)F)c2)[C@H](Cc2ccc(Cl)cc2)C1)c1ccnc2ccccc12,Potency,[1],10.7 µM (active)
COc1cc(N2CCOCC2)ccc1NC(=O)c1csc(-c2cccnc2)n1,Potency,[1],inactive
O=C(Nc1cccc([N+](=O)[O-])c1)c1cccc(S(=O)(=O)N2CCCCCC2)c1,Potency,[1],6.01 µM (active)
CCN(CCNC(=O)Nc1ccccc1Br)c1cccc(C)c1,Potency,[1],3.79 µM (active)
O=c1[nH]c2ccc(C#CCN3CCC(Cc4ccccc4)CC3)cc2[nH]1,Potency,[1],7.56 µM (active)
Fc1ccc(-c2cncc(CN3CCN(c4cccc5c4OCCO5)CC3)c2)cc1,Potency,[1],10.7 µM (active)
COc1ccc2nc(-c3cc(OC)c(OC)c(OC)c3)cc(C(=O)NCC(=O)Nc3ccc(C(C)=O)cc3)c2c1,Potency,[1],7.56 µM (active)
same,Potency,[5],inactive
same,Potency,[4],12.9 µM (active)
O=c1cc(N2CCOCC2)nc2c3ccccc3ccn12,Potency,[1],15.1 µM (active)
O=C(C1CCCCC1)N(CCN1CCN(c2ccccc2O)CC1)c1ccccn1,Potency,[1],12 µM (active)
COc1ccccc1OCCN1CC(COc2cccc3[nH]c4ccccc4c23)OCC1=O (configuration not stated),Potency,[1],0.849 µM (active)
Cc1ccnn1-c1ccc(C(=O)N2CCN(S(=O)(=O)c3ccc(Cl)c(C(F)(F)F)c3)CC2)cc1,Potency,[1],6.74 µM (active)
N#Cc1ccc(COc2ccc(-c3cccc4nc(NC(=O)C5CC5)nn34)cc2)cn1,Potency,[1],10.7 µM (active)
CNC(=O)COC(=O)N1CCC(CCc2ccc(Cl)cc2)CC1,Potency,[1],21.3 µM (active)
CCc1ccc(-c2nc(CSCC(=O)NCCc3ccccc3)c(C)o2)cc1,Potency,[1],8.49 µM (active)
O=C(N[C@@H]1CCCc2c1cnn2-c1ccc(F)cc1F)c1ccccn1,Potency,[1],21.3 µM (active)
CCc1cc2c(cc1CC)CC(NCC(O)c1ccc(O)c3[nH]c(=O)ccc13)C2 (configuration not stated),Potency,[1],inactive
CN(C)c1ccnc2sc3c(=O)n(N4CCCCCC4)cnc3c12,Potency,[1],7.56 µM (active)
CCOC(=O)[C@H](CCc1ccccc1)N[C@H]1CCCN2CCC[C@@H](C(=O)O)N2C1=O,Potency,[1],inactive
NC(=O)c1nc(Nc2ccccc2)sc1NC(=O)C1CCCCC1,Potency,[1],0.601 µM (active)
Cc1ccc(C)c(NC(=O)[C@@H]2CCCN2S(=O)(=O)c2cccc3cccnc23)c1,Potency,[1],6.74 µM (active)
CN(C)CCOc1cc(NS(=O)(=O)c2c(Cl)cc(C(F)(F)F)cc2Cl)ccc1Cl,Potency,[1],8.49 µM (active)
Cc1nc(Nc2ccc(F)cc2)nc(N2CCc3ccccc3C2C)c1C (configuration not stated),Potency,[1],5.35 µM (active)
CN[C@@H]1CCc2[nH]c3ccc(C(N)=O)cc3c2C1,Potency,[1],inactive
O=C(Nc1ccccc1)c1ccc(Nc2nnc(-c3ccc(O)cc3)c3ccccc23)cc1,Potency,[1],6.01 µM (active)
same,Potency,[5],inactive
OC1CCC(Nc2nc(-c3ccccc3)nc3[nH]ccc23)CC1 (configuration not stated),Potency,[1],2.68 µM (active)
Cc1[nH]cnc1C[C@H]1CCc2c(C)c3ccccc3n2C1=O,Potency,[1],0.19 µM (active)
Nc1nc2c(s1)CCN(Cc1ccc(Cl)cc1)CC2,Potency,[1],15.1 µM (active)
CCOc1ccc(-n2c(C(C)N(Cc3cccnc3)C(=O)Cc3ccc(F)c(C(F)(F)F)c3)nc3ncccc3c2=O)cc1 (configuration not stated),Potency,[1],4.77 µM (active)
O=C(N[C@H](Cc1cscn1)C(=O)N[C@@H](CC1CCCCC1)[C@@H](O)[C@@H](O)C1CC1)c1nc2ccccc2[nH]1,Potency,[1],1.34 µM (active)
CCCCC(=O)O,Potency,[1],inactive
CNCCCC1(c2ccccc2)OC(C)(C)c2ccccc21 (configuration not stated),Potency,[1],inactive
COC(C)=O,Potency,[1],inactive
CN[C@H]1CC[C@@H](c2ccc(Cl)c(Cl)c2)c2ccccc21,Potency,[1],15.5 µM (active)
same,outcome,Papain (Carica papaya),inactive
same,Potency,[4],6.68 µM (active) and 9.34 µM (active)
same,Potency,[3],2.66 µM (active) and 9.34 µM (active)
C=C(C)[C@@H]1CC=C(COC(=O)NC(=O)c2ncn3c(=O)n(C)nnc23)CC1,Potency,[1],inactive
same,Potency,[4],inactive
COc1ccc(S(=O)(=O)Nc2cc(Cl)cc(Cl)c2OC)cc1N1CCNCC1,Potency,[1],12 µM (active)
same,Potency,[4],20.5 µM (active)
O=c1cc(N2CCN(c3cccc(C(F)(F)F)c3)CC2)[nH]c(=O)n1C1CCCCC1,Potency,[1],3.01 µM (active)
same,Potency,[4],inactive
C#CCOc1ccc2c(c1)c(-c1ccc(C(C)C)cc1)nc(=O)n2C(C)C,Potency,[1],2.68 µM (active)
same,Potency,[4],8.17 µM (active)
same,Potency,[3],11.5 µM (active)
